# An excerpt weighted towards active compounds, which were near 2.5% of everything screened.
# NTMT1 inhibitor: Primary qHTS for Inhibitors of N-terminal methyltransferase 1 (NTMT1): MTaseGlo Assay | NTMT1 MTase-Glo SAH luminescence, purified enzyme | Potency, µM (titrated, usually from 114 µM), usual class: inhibitors | 59,000 compounds, 2.5% hits; also: nearly all actives have a fitted effect of over 65% in size
# GALK inhibitor: qHTS Assay for Inhibitors of Human Galactokinase (GALK): NCGC Sytravon Library Screen; 44,000 tested, under 10 active; P51570; Potency, µM (series often up to 57.5 µM), most hits filed as inhibitors; recombinant GALK, Kinase-Glo ATP luminescence, 1 h
#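 5 nM GALK; 35 uM ATP; 100 uM D-galactose; 20 mM HEPES pH 8.0, 5 mM MgCl2, 60 mM NaCl, 1 mM DTT, 0.01% BSA; 1 h RT; Kinase-Glo Plus luminescence.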
# SKOV3 invasion: Primary qHTS assay for Inhibitors of ovarian cancer metastasis using an organotypic tumor microenvironment (TME) model; SKOV3ip1-GFP adhesion/invasion on 3D omental model, fluorescence; Potency, µM (titrated, usually from 45.8 µM), hits mostly inhibitors; 46,000 compounds, 0.1% hits; AID 1963576, 2024; also: nearly all actives have a fitted effect of over 65% in size
#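 qHTS, 4-pt dose (0.36-46 umol/L); SKOV3ip1-GFP, 1,200 cells/well, no FBS; primary omental fibroblast/mesothelial co-culture 48 h pre-grown; 2 h RT + 16 h 37 C; PBS wash, 4% PFA; GFP count 488/509 nm.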
# PTAP-TSG101 blk: qHTS Validation Assay for Inhibitors of HIV-1 Budding by Blocking the Interaction of PTAP/TSG101: Sytravon Library Screen; Potency, µM (top dose mostly 115 µM), most hits filed as inhibitors; AID 1347069, 2019; Fluorescence polarization, FITC-PTAP peptide/Tsg101, 20 min; 44,000 tested, under 10 active
# Target sequence (Q99816 whole entry, looked up): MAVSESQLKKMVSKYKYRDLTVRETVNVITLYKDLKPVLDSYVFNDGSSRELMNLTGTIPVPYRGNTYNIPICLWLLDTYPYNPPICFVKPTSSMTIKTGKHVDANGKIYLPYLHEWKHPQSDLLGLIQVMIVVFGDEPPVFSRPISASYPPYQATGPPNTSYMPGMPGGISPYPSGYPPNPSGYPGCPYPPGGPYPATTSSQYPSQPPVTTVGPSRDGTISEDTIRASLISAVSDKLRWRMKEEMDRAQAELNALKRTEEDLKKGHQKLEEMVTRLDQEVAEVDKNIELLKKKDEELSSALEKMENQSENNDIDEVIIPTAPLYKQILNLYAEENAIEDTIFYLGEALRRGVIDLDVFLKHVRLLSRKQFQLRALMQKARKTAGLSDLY
#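 Read-out is FITC fluorescence polarization. Compounds were added to Tsg101 binding domain (10 uM final), then FITC-PTAP peptide (50 nM final), 20 min at r.t. Total S+P intensity flags fluorescent compounds.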
# HTT prom inh: Primary qHTS for Identification of Small Molecule Inhibitors of Huntingtin Promoter Activity; HEK293 HTT promoter firefly luciferase reporter, 24 h; Potency, µM (highest dose often 57.5 µM), actives largely listed as inhibitors; 48,000 compounds, 0.93% hits; also: nearly all actives have a fitted effect of over 50% in size
#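 Luminescence was read after Dual-Glo reagent and a 10 min room-temperature incubation. Values were normalized to vehicle (0% activity) and zero RLU (-100% activity). Reporter HEK293 cells had been exposed to compounds (up to 57.5 uM final) for 24 h.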
# HTT-AS promoter: Primary qHTS for Identification of Small Molecule Activators of Huntingtin-Antisense Promoter Activity. HEK293 HTT-AS promoter firefly luciferase reporter, 24 h; response scale: percent change from vehicle, -100% = no light. Potency, µM (series often up to 57.5 µM), most hits filed as activators. 48,000 compounds, 0.24% hits; also: nearly all actives have a fitted effect of over 55% in size
#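 HEK293 cells carrying firefly luciferase reporters were seeded at 2,500 per well in Opti-MEM and cultured for 24 h. They were then treated with compounds at up to 57.5 uM final for 24 h at 37 degrees C before Dual-Glo luminescence readout.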
# A number is an active result; . = inactive; ? = inconclusive; / = no result shown; ! = a repeat was not active; [ ] = another dose, or the depositor's remark. Calls follow the shape of the dose curve; as a rule, active = well fitted curve in the direction sought with a large enough effect; inconclusive = small, poorly fitted or top-dose-only effect, or another doubt; inactive = no such curve, though single readings can be large; an effect the other way counts as inactive or inconclusive.
SMILES,NTMT1 inhibitor,GALK inhibitor,SKOV3 invasion,PTAP-TSG101 blk,HTT prom inh,HTT-AS promoter
CC[C@H](CO)Nc1nc(NCc2ccc(-c3ccccn3)cc2)c2ncn(C(C)C)c2n1,.,/,/,/,/,/
COc1cc(Nc2nc(-c3ccncc3)nc3ccccc23)ccc1N1CCN(C)CC1,8.9µM,/,/,/,/,/
O=C(O)CCNc1cc(N2CCc3ccccc3CC2)nc(-c2cccnc2)n1,.,/,/,/,/,/
Cc1ccc(-n2ncc(C(=O)N3CCN(c4cccc(C)c4C)CC3)c2C2CCNCC2)c(C)c1,79.4µM,.,?,.,.,.
C=C1C(O)C(O)C2(CC3C(C)=CCC4C(C)(C(=O)O)CCCC34C)OC2C1O (configuration not stated),.,/,/,/,/,/
COc1ccc(C(=O)NCCc2csc(-c3ccc(Cl)cc3)n2)cc1,.,.,.,.,?,.
CC1(C)CC[C@]2(C(=O)O)[C@H](O)C[C@]3(C)C(=CCC4[C@@]5(C)CC[C@H](O[C@@H]6O[C@H](CO[C@@H]7OC[C@H](O)[C@H](O)[C@H]7O[C@@H]7OC[C@@H](O)[C@H](O)[C@H]7O)[C@@H](O)[C@H](O)[C@H]6O[C@@H]6O[C@H](CO)[C@@H](O)[C@H](O)[C@H]6O)C(C)(C)C5CC[C@]43C)[C@@H]2C1 (some centres not stated),.[12.6 µM],/,/,/,/,/
NC(=O)C1CCN(c2ncnc3c2cnn3-c2cccc(Cl)c2)CC1,.,.,.,.,4.5µM,.
Fc1cccc(Cl)c1CNc1n[nH]c(-c2ccco2)n1,.,.,.,.,.,5µM
CC(C)OCc1cc(CN2CCN(c3ccccc3)CC2)c(O)c2ncccc12,.,.,.,.,12.6µM,.
O=C(Nc1cccc(Cl)c1)c1ccc(F)c(S(=O)(=O)N2CCC3(CC2)OCCO3)c1,.,.,.,.,?,.
C=C1CCC[C@]2(C)CC[C@@H](C(=C)C(=O)O)[C@H](O)[C@@H]12,.,/,/,/,/,/
Cc1ccccc1-c1noc(-c2nnn(-c3ccccc3C)c2N)n1,.,?,.,.,.,0.71µM
COc1ccc(NC(=O)Cn2c(=O)oc3ccccc32)cc1,89µM,.,.,.,.,.
CCOc1ccc(NC(=O)c2ncn(-c3ccccc3)n2)cc1,.,.,.,.,.,8.9µM
N#Cc1c(Oc2ccc(F)c(NC(=O)Cc3cccc(C(F)(F)F)c3)c2)ccc2nc(NC(=O)C3CC3)sc12,.,/,/,/,/,/
Cc1cc(NS(=O)(=O)c2ccc(NS(=O)(=O)Cc3ccc(Cl)c(Cl)c3)cc2)no1,.,/,/,/,/,/
Cc1ccc(-n2ncc(C(=O)NCCN3CCC(Cc4ccccc4)CC3)c2C2CCN(C(=O)OC(C)(C)C)CC2)cc1,89µM,.,?,.,?,.
Cc1onc(-c2c(F)cccc2Cl)c1C(=O)Nc1ccc(OC(C)C)cc1,.,.,.,.,.,.
Cc1c(C(=O)O)oc2c1-c1nn(Cc3ccc(Cl)cc3)cc1CC2,50.1µM,.,.,.,?,.
CCN(Cc1ccccc1)S(=O)(=O)c1cc(C(=O)Nc2cc(Cl)cc(Cl)c2)ccc1F,.,.,?,.,25µM,.
Cc1cccc(Cn2c(-c3ccccc3)nc3ccccc32)c1,.,.,.,.,.,.
O=C(Cc1ccccc1)Nc1sc2c(c1C(=O)Nc1ccccc1Cl)CCCC2,89.1µM,.,.,.,.,.
CONC(=O)c1ccccc1Nc1cc(Nc2cc(C)nn2C(C)C)ncc1Cl,.,/,/,/,/,/

# Source: PubChem (National Center for Advancing Translational Sciences (NCATS))
